Test results: PubChem BioAssay AID1159580 (chemical genetic matrix, 2015)
Hit rate of the full screen: of about 5,500 compounds, about 2,000 (36%) were called active. Another 18% or so got no clear call; they are omitted. Cut-off read from the data, not from the text of the source: active = normalized growth mostly below about 0.91 (no sharp cut-off); inconclusive = no clear call, values can overlap the other calls; inactive = mostly above about 0.92. This is one part of the list.

Assay: chemical genetic growth profiling, strain panel (AID 1159580);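 note: tested at 20 µM; growth read once vehicle control cultures reached saturation at 30 °C; 1 = growth at the plate median or of vehicle wells; lower values mean less growth of the strain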
Conditions: growth OD

Measured: normalized growth

OC[C@H]1O[C@@H](O[C@@H]2[C@@H](CO)O[C@](O)(CO)[C@H]2O)[C@H](O)[C@@H](O)[C@H]1O
inactive: S. cerevisiae deletion strains, locus YKL009W, strain mrt4, active compounds read low 1 | S. cerevisiae deletion strains, locus YKL068W, active compounds read low 0.987 | S. cerevisiae deletion strains, locus YKL085W, strain MDH1 (second series), active compounds read low 0.976 | S. cerevisiae deletion strains, locus YKL085W, strain MDH1, active compounds read low 0.976 | S. cerevisiae deletion strains, locus YKL160W, strain elf1, active compounds read low 1 | S. cerevisiae deletion strains, locus YKR001C, strain vps1, active compounds read low 1.01 | S. cerevisiae deletion strains, locus YKR026C, strain gcn3, active compounds read low 1.01 | S. cerevisiae deletion strains, locus YKR091W, strain srl3, active compounds read low 1.01 | S. cerevisiae deletion strains, locus YLL001W, strain dnm1, active compounds read low 0.999 | S. cerevisiae deletion strains, locus YLL026W, active compounds read low 1.01 | S. cerevisiae deletion strains, locus YLL041C, strain sdh2, active compounds read low 1.01 | S. cerevisiae deletion strains, locus YLR027C, strain aat2, active compounds read low 1.01 | S. cerevisiae deletion strains, locus YLR039C, strain RIC1, active compounds read low 0.968 | S. cerevisiae deletion strains, locus YLR058C, strain SHM2, active compounds read low 0.986 | S. cerevisiae deletion strains, locus YLR102C, strain apc9, active compounds read low 0.981 | S. cerevisiae deletion strains, locus YLR113W, strain HOG1, active compounds read low 1.02 | S. cerevisiae deletion strains, locus YLR221C, strain rsa3, active compounds read low 1 | S. cerevisiae deletion strains, locus YLR258W, strain gsy2, active compounds read low 0.998 | S. cerevisiae deletion strains, locus YLR262C, strain YPT6 (second series), active compounds read low 1.03 | S. cerevisiae deletion strains, locus YLR262C, strain YPT6, active compounds read low 1.03 | S. cerevisiae deletion strains, locus YLR268W, strain sec22, active compounds read low 0.972 | S. cerevisiae deletion strains, locus YLR320W, strain mms22, active compounds read low 0.996 | S. cerevisiae deletion strains, locus YLR330W, strain CHS5, active compounds read low 0.994 | S. cerevisiae deletion strains, locus YLR342W, strain FKS1 (second series), active compounds read low 0.994 | S. cerevisiae deletion strains, locus YLR342W, strain FKS1, active compounds read low 1.02 | S. cerevisiae deletion strains, locus YLR357W, strain rsc2, active compounds read low 0.995 | S. cerevisiae deletion strains, locus YLR370C, strain arc18, active compounds read low 1.02 | S. cerevisiae deletion strains, locus YLR371W, strain rom2, active compounds read low 0.974 | S. cerevisiae deletion strains, locus YLR384C, strain iki3, active compounds read low 1.01 | S. cerevisiae deletion strains, locus YLR418C, strain cdc73, active compounds read low 0.954 | S. cerevisiae deletion strains, locus YML016C, strain PPZ1, active compounds read low 0.993 | S. cerevisiae deletion strains, locus YML032C, strain rad52, active compounds read low 0.988 | S. cerevisiae deletion strains, locus YML120C, strain ndi1, active compounds read low 0.99 | S. cerevisiae deletion strains, locus YML124C, strain tub3, active compounds read low 1 | S. cerevisiae deletion strains, locus YMR058W, strain fet3, active compounds read low 1.01 | S. cerevisiae deletion strains, locus YMR078C, strain ctf18, active compounds read low 0.959 | S. cerevisiae deletion strains, locus YMR125W, strain sto1, active compounds read low 0.996 | S. cerevisiae deletion strains, locus YMR129W, active compounds read low 1.01 | S. cerevisiae deletion strains, locus YMR205C, strain PFK2, active compounds read low 1.03 | S. cerevisiae deletion strains, locus YMR223W, strain ubp8, active compounds read low 0.962 | S. cerevisiae deletion strains, locus YMR231W, strain pep5, active compounds read low 1.01 | S. cerevisiae deletion strains, locus YMR307W, strain GAS1, active compounds read low 1 | S. cerevisiae deletion strains, locus YNL067W, strain RPL9B, active compounds read low 1 | S. cerevisiae deletion strains, locus YNL071W, strain lat1, active compounds read low 1.01 | S. cerevisiae deletion strains, locus YNL183C, strain NPR1, active compounds read low 0.959 | S. cerevisiae deletion strains, locus YNL209W, strain ssb2, active compounds read low 1 | S. cerevisiae deletion strains, locus YNL233W, strain BNI4, active compounds read low 0.989 | S. cerevisiae deletion strains, locus YNL248C, strain rpa49, active compounds read low 1.03 | S. cerevisiae deletion strains, locus YNL250W, strain rad50, active compounds read low 0.954 | S. cerevisiae deletion strains, locus YNL271C, strain bni1, active compounds read low 0.966 | S. cerevisiae deletion strains, locus YNL298W, strain CLA4, active compounds read low 0.975 | S. cerevisiae deletion strains, locus YNL307C, strain MCK1, active compounds read low 0.972 | S. cerevisiae deletion strains, locus YNL322C, strain KRE1 (second series), active compounds read low 1.02 | S. cerevisiae deletion strains, locus YNL322C, strain KRE1, active compounds read low 0.996 | S. cerevisiae deletion strains, locus YNR049C, strain mso1, active compounds read low 1.01 | S. cerevisiae deletion strains, locus YNR052C, strain pop2, active compounds read low 0.979 | S. cerevisiae deletion strains, locus YOL006C, strain TOP1, active compounds read low 0.965 | S. cerevisiae deletion strains, locus YOL012C, strain htz1 0.596 | S. cerevisiae deletion strains, locus YOL147C, strain pex11, active compounds read low 0.982 | S. cerevisiae deletion strains, locus YOR001W, strain rrp6, active compounds read low 1 | S. cerevisiae deletion strains, locus YOR061W, strain CKA2, active compounds read low 0.985 | S. cerevisiae deletion strains, locus YOR069W, strain VPS5, active compounds read low 0.989 | S. cerevisiae deletion strains, locus YOR070C, strain gyp1, active compounds read low 1 | S. cerevisiae deletion strains, locus YOR080W, strain dia2, active compounds read low 1.01 | S. cerevisiae deletion strains, locus YOR083W, strain WHI5, active compounds read low 0.989 | S. cerevisiae deletion strains, locus YOR106W, strain vam3, active compounds read low 1.02 | S. cerevisiae deletion strains, locus YOR136W, strain idh2, active compounds read low 0.981 | S. cerevisiae deletion strains, locus YOR144C, strain elg1, active compounds read low 0.98 | S. cerevisiae deletion strains, locus YOR184W, strain ser1, active compounds read low 0.971 | S. cerevisiae deletion strains, locus YOR231W, strain MKK1, active compounds read low 0.98 | S. cerevisiae deletion strains, locus YOR265W, strain rbl2, active compounds read low 1.01 | S. cerevisiae deletion strains, locus YOR270C, strain vph1, active compounds read low 1.06 | S. cerevisiae deletion strains, locus YOR290C, strain snf2, active compounds read low 0.992 | S. cerevisiae deletion strains, locus YOR316C, strain cot1, active compounds read low 0.976 | S. cerevisiae deletion strains, locus YPL051W, strain arl3, active compounds read low 1.01 | S. cerevisiae deletion strains, locus YPL078C, strain atp4, active compounds read low 1.01 | S. cerevisiae deletion strains, locus YPL106C, strain sse1, active compounds read low 1 | S. cerevisiae deletion strains, locus YPL240C, strain hsp82, active compounds read low 1.03 | S. cerevisiae deletion strains, locus YPL241C, strain CIN2, active compounds read low 0.998 | S. cerevisiae deletion strains, locus YPL256C, strain CLN2, active compounds read low 0.957 | S. cerevisiae deletion strains, locus YPR119W, strain clb2, active compounds read low 0.978 | S. cerevisiae deletion strains, locus YPR141C, strain kar3, active compounds read low 0.968 | S. cerevisiae deletion strains, locus YPR163C, strain tif3, active compounds read low 0.972 | S. cerevisiae deletion strains, locus YPR167C, strain met16, active compounds read low 0.985 | S. cerevisiae deletion strains, strain wtn01, active compounds read low 0.967 | S. cerevisiae strains, strain wild type, active compounds read low 0.999
